PubChem BioAssay AID1220 (Sanford-Burnham Center for Chemical Genomics, 2008)
The campaign covered roughly 190,000 compounds. About 1,300 (0.68%) were called active. No stated cut-off is given here; in the data, active means inhibition above about 50%; inactive means the rest. For the sample, actives were picked, then their nearest neighbours and some compounds at random.

molecular target: Mannose-6-phosphate isomerase (Homo sapiens) (UniProt P34949); experiment: MPI inhibition at elevated mannose 6-phosphate – biochemical, fluorescence intensity, high mannose 6-phosphate, primary screen (AID 1220); conditions: recombinant PMI enzyme, coupled fluorescence intensity; at 20 µM; hits give high values
Sequence (P34949 whole entry, looked up): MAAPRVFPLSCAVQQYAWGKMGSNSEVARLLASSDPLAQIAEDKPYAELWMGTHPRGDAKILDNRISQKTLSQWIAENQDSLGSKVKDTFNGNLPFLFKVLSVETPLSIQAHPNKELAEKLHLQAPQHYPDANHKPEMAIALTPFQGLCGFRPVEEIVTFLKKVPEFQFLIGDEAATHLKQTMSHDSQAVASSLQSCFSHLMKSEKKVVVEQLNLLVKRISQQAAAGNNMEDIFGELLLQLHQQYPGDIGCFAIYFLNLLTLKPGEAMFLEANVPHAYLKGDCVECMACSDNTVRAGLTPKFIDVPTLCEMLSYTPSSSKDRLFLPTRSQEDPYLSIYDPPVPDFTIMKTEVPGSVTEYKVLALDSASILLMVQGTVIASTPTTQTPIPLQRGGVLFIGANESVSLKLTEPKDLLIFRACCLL

inhibition, active:
CCN(CC)c1ccc(N=Cc2c(C)[nH]c3ccccc23)cc1 69.7%, CC(=O)Nc1ccc(NC2=C(Cl)C(=O)c3ccccc3C2=O)cc1 57.8%, CCOC(=O)/C(C#N)=C1/C(=O)N(Cc2ccccc2)c2ccccc21 66.7%, COc1cc(CN2CCN(Cc3ccc(C)cc3)CC2)c([N+](=O)[O-])cc1OC 61.5%, O=C1/C(=C/c2ccco2)CCc2ccccc21 56.9%, CN(C)c1ccc(Cl)cc1N 53.2%, N#CC(C#N)=C1C=C2C=C(N3CCOCC3)CCC2CC1 (configuration not stated) 55.3%, COC(=O)CN(C)C(=O)CC1C(=O)NCCN1CC(C)(C)C (configuration not stated) 56.5%, COc1cc([C@H](Cc2ccccc2)NC(C)=O)oc(=O)c1 53.9%, Nc1ccc(N2CCOCC2)c2nonc12 57%, COc1ccc(NC(=O)c2cc(S(=O)(=O)N3CCCCC3)ccc2N2CCCCC2)cn1 55.3%, Cc1nn(C)c(C)c1N=Cc1c(O)ccc2ccccc12 50.3%, CN1c2ccccc2N(C)C1c1c(O)ccc2ccccc12 55.3%

inhibition, inactive:
COCCNC(=S)Nc1cccc2cnccc12 48%, CNCC(C)COc1ccccc1OCc1ccccc1 (configuration not stated) -5.2%, C=CCOc1c(Br)cc(CNc2ccc(NC(=O)C(C)C)cc2)cc1OCC 22.7%, O=C(CCCn1c(=O)oc2ccccc21)NC1CCCCCC1 -6.9%, CCn1ncc([C@@H]2C[C@H]3CN(Cc4ccccc4C)C(=O)[C@]34CCCN24)c1C 25.8%, O=[N+]([O-])c1cc(Cl)c2cccnc2c1O 47.2%, O=C(c1ccco1)N1CCN(C(c2ccc(F)cc2)c2nnnn2Cc2cccs2)CC1 (configuration not stated) -6%, O=P(CO)(Cc1ccccc1)Cc1ccccc1 5%, Cc1noc(C)c1S(=O)(=O)N1CCCC(C(=O)Nc2ccc(Cl)cn2)C1 (configuration not stated) -3%, Nc1c(C(=O)Nc2ccccc2)sc2nc(-c3ccco3)ccc12 15.1%, Cc1ccc(C)n1-c1ccc(C(=O)O)cc1 0.2%, O=C(O)CCCCCNS(=O)(=O)c1cccc2c1C(=O)c1ccccc1C2=O 31.4%, CC(C)(C)NCCCCOc1ccc(F)cc1 4.1%, COc1cc(CN2CCC(C(=O)NC3CCCC3)CC2)ccc1O 3.5%, O=C(Nc1ccc2c(c1)CCC2)c1ccccc1F -3.5%, CCc1ccc(C2=NN(S(C)(=O)=O)C(c3cccs3)C2)cc1 (configuration not stated) 3.7%, N#CC(=C=[N-])c1nc2ccccc2nc1-[n+]1ccccc1 1.9%, CCCS(=O)(=O)c1ccc(COC(=O)c2ccc(NC(C)=O)cc2)cc1 -0.1%, N#CC1=C(N)Oc2c(ccc3ccccc23)C1c1cccs1 (configuration not stated) 3.4%, CCOC(=O)N1CCN(C(=O)C2CCN(CC3CCCCC3)CC2)CC1 -10.5%, CC1=NOC(=O)/C1=C/c1ccc(-c2ccc(Cl)cc2)o1 13.4%, COc1ccccc1NC(=O)c1cnc2c(-c3ccccc3)c(C)nn2c1C 8.9%, COc1ccc(C2C3=C(Nc4ncnn42)c2ccccc2CCC3)cc1 (configuration not stated) 3.7%, CC(=O)NC1(C(F)(F)F)NC(=O)N(c2ccc(F)cc2)C1=O (configuration not stated) -10.2%, Cc1cccc(C)c1N(CC(=O)N1CCN(c2ccccc2F)CC1)S(C)(=O)=O 1.2%, COc1ccc(CN2CCN(C(=O)CC(C)C)CC2)cc1OC -3.1%, O=S(=O)(c1ccc(NC(=S)Nc2ccccc2)cc1)N1CCOCC1 -2.7%, Cc1cccc(N)c1-c1c(C)cccc1N 5.8%, Cc1ccc(OCC(O)CN2CCN(CC(O)COC(C)C)CC2)c(C(C)(C)C)c1 (configuration not stated) -2.3%, COc1ccc(CC(=O)NC(=S)Nc2ccc(S(N)(=O)=O)cc2)cc1 -5.8%, CCCCCCCSc1nnc(-c2ccccc2N)c(=O)[nH]1 13.6%, COc1ccc(C(CNC(=O)Cc2ccccc2F)N2CCCCC2)cc1 (configuration not stated) -1.6%, O=[N+]([O-])c1ccc(N2CCCCC2)cc1N1CCOCC1 4.6%, O=C(CN1CCN(C(=O)N2CCCCC2)CC1)Nc1ccc(F)cc1 6.5%, O=C(CS(=O)CC(=O)N(c1cccc(F)c1)C(C(=O)NC1CCCCC1)c1ccco1)Nc1ccc(F)cc1 (configuration not stated) -6.4%, Cn1cccc1C(=O)C(=O)Nc1ccccc1 -5.5%, Cc1cccc(N2CCN(C(=O)c3ccc(CNc4c(N5CCC(C)CC5)c(=O)c4=O)cc3)CC2C)c1 (configuration not stated) 4.9%, Cc1onc(-c2c(F)cccc2Cl)c1C(=O)OCC(=O)Nc1c(C)n(C)n(-c2ccccc2)c1=O -18.7%, O=C(COc1ccccc1)NCCSCc1ccco1 5.1%, O=C(NC12CC3CC(CC(C3)C1)C2)c1cc2nc(-c3ccco3)cc(C(F)(F)F)n2n1 7.3%, CC(C)Nc1nc(NC(C)C)nc(C(=O)OCCO)n1 -5.1%, O=C(O)C1CCCCC1C(=O)Nc1ccccc1F (configuration not stated) 7%, O=C1C2C3C=CC(C4CC34)C2C(=O)N1/N=C/c1ccc(-c2ccc(Cl)cc2[N+](=O)[O-])o1 (configuration not stated) 7.4%, CN(Cc1ccccc1)C(=O)CC(c1ccccc1)c1cc(Cl)ccc1O (configuration not stated) 4.5%, O=C1CNC(=S)N1c1nc(-c2ccccc2)cs1 0.9%, O=C(c1cccc(Br)c1)N1CCN(S(=O)(=O)N2CCOCC2)CC1 -0.4%, CCC(=O)Nc1ccc(NC(=S)NC(=O)Cc2ccccc2)cc1 6%, CC1(C)Cc2c(ccc3ccccc23)/C(=C/C(=O)N2CCCCC2)N1 -2.6%, S=C(Nc1ccc2cn[nH]c2c1)Nc1ccccc1Cl 42.1%, O=[N+]([O-])c1cccc(/C=N/NC2=NCCCCC2)c1 -4.3%, OCCN1CCN(Cc2cc(Cl)c3cccnc3c2O)CC1 48.3%, O=c1c2ccccc2ncn1CCOc1ccccc1[N+](=O)[O-] -2.8%, Cc1ccc(S(=O)(=O)N2CCN(Cc3nc4ccccc4[nH]3)CC2)cc1C -2.8%, COc1cc(NC(=O)CSc2nc(C)c(C)c(C)n2)c(C)cc1[N+](=O)[O-] -6.6%, Cc1ccc(S(=O)(=O)c2c(N)n(CCCO)c3nc4ccccc4nc23)cc1 8.6%, Brc1ccc(/C=N/Nc2ccccn2)cc1 -7.7%, CCc1ccc(O)c(N=Cc2ccccc2O)c1 23.3%, COP(=O)(OC)c1nc(-c2ccccc2)oc1N1CCOCC1 -10.4%, N#Cc1ccc(C(=O)Nc2cc(S(=O)(=O)N3CCCC3)ccc2OCC(F)(F)F)cc1 -0.6%
